Experimental data taken from PubChem BioAssay AID1541 (National Center for Advancing Translational Sciences (NCATS), 2009).
Records with an inconclusive call do not appear. Entries that show only a call come without a potency. Activity calls are given as the source filed them. Calls come from the whole dose curve; as a rule, active = well fitted activation curve with a large enough effect; inconclusive = small, poorly fitted or top-dose-only effect, or effect the other way; inactive = no such curve, though single readings can be large or run the other way.

Biological target: Pyruvate kinase PKLR (Homo sapiens) (UniProt P30613)
Assay: Secondary assay for Activators of Human Liver Pyruvate Kinase
Details: purified hPK-L, LDH-coupled NADH fluorescence kinetic; series mostly up to 57.5 µM
Text: Confirmatory assay NIH Chemical Genomics Center [NCGC] Matthew G. Vander Heiden, M.D., Ph.D. [Harvard Medical School, 77 Avenue Louis Pasteur, Boston, MA 02115] NCGC Assay Overview: Human pyruvate kinase liver (hPK-L)enzyme was supplied as a highly purified (>95% pure) preparation from Harvard Medical School and a secondary assay was used to evaluate compounds. This assay couples the formation of pyruvate from hPK-R using lactate dehydrogenase (LDH) and NADH. The depletion of NADH is followed in a fluorescent-based kinetic assay that follows the formation of pyruvate to lactate, as catalyzed LDH. Pyruvate kinase substrates, PEP and ADP, were present in the assay at 0.1 mM and 4 mM respectively. In this kinetic assay initial rates were determined by following the fluorescence of NADH depletion.
NCGC Assay Protocol Summary: Three uL of substrate mix (final concentration, 50 mM Tris-Cl pH 8.0, 200 mM KCl, 15 mM MgCl2, 0.1 mM PEP, 4.0 mM ADP, and 0.2 mM NADH) was dispensed into black-solid 1536 well plates. 23 nL of compounds were delivered by a pin tool and 1 uL of enzyme mix (final concentrations, 10 nM hPK-L and 1 uM of LDH) was added. Plates were immediately placed in ViewLux (Perkin Elmer) and NADH fluorescence was determined at 30 second exposure intervals for between 3 and 6 minutes. Data were normalized to the uninhibited and EC100 activation using known activators such as fructose-bis-phosphate.

Pyruvate kinase PKLR (Homo sapiens), sequence (P30613 whole entry, looked up): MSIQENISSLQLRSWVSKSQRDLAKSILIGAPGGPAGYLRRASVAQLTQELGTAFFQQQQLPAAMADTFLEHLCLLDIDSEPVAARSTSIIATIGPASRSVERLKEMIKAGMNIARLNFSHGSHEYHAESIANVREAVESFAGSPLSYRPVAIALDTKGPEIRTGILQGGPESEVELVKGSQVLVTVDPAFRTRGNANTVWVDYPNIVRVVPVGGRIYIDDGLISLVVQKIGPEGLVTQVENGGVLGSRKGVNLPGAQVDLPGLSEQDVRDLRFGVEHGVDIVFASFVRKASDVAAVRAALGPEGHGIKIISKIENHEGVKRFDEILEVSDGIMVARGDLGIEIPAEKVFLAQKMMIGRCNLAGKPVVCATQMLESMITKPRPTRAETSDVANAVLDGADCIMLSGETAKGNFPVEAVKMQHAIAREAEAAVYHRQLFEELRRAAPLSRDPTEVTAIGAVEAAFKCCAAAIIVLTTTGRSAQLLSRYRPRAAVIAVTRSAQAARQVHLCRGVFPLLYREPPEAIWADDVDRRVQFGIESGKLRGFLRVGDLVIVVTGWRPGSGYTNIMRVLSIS

Compound	Potency
O=S(=O)(NC1CCN(S(=O)(=O)c2c(F)cccc2F)C1)c1ccc2c(c1)OCCO2 (stereo not drawn)	inactive
Cc1nc2ccc(S(=O)(=O)N3CCN(S(=O)(=O)c4c(F)cccc4F)CC3)cc2s1	inactive
Cn1c2cc(B(O)O)sc2c2cnn(Cc3ccccc3F)c(=O)c21	inactive
O=C(c1c(F)cccc1F)N1CCN(S(=O)(=O)c2ccc3c(c2)OCCO3)CC1	inactive
Cn1ccc2cc(S(=O)(=O)N3CCN(S(=O)(=O)c4c(F)cccc4F)CC3)ccc21	inactive
C[C@H]1CN(S(=O)(=O)c2ccc3c(c2)OCCO3)CCN1S(=O)(=O)c1c(F)cccc1F	inactive
O=S(=O)(NCC1CN(S(=O)(=O)c2ccc3c(c2)OCCO3)C1)c1c(F)cccc1F	inactive
Cn1c2cc(Br)sc2c2cnn(Cc3ccc(F)cc3F)c(=O)c21	2510 nM (active)
Cc1cc2c(s1)c1c(C)nn(Cc3ccccc3F)c(=O)c1n2C	inactive
Cn1c2cc(Br)sc2c2cnn(Cc3c(F)cccc3Cl)c(=O)c21	7940 nM (active)
O=S(=O)(NC1CCC(NS(=O)(=O)c2c(F)cccc2F)CC1)c1ccc2c(c1)OCCO2 (stereo not drawn)	inactive
Cn1c2cc(B(O)O)sc2c2cnn(Cc3c(F)cccc3Cl)c(=O)c21	inactive
Cc1cc2c(s1)c1cnn(Cc3c(F)cccc3Cl)c(=O)c1n2C	inactive
COc1ccc(S(=O)(=O)N2CCN(S(=O)(=O)c3ccc4c(c3)OCCO4)CC2)cc1	inactive
O=S(=O)(NCCCCNS(=O)(=O)c1c(F)cccc1F)c1ccc2c(c1)OCCO2	inactive
CC(=O)c1cc2c(s1)c1cnn(Cc3ccccc3F)c(=O)c1n2C	794 nM (active)
Cc1cc2c(s1)c1cnn(Cc3ccc(F)cc3F)c(=O)c1n2C	inactive

Compound	Potency
Cc1cc2c(s1)c1cnn(Cc3cccc(Cl)c3)c(=O)c1n2C	inactive
O=S(=O)(c1ccc2c(c1)OCCO2)N1CCN(S(=O)(=O)c2ccccn2)CC1	inactive
COc1ccc(Cn2ncc3c4sc(C)cc4n(C)c3c2=O)cc1F	inactive
O=C1CN(S(=O)(=O)c2ccc3c(c2)OCCO3)CCN1S(=O)(=O)c1c(F)cccc1F	inactive
Cn1c2cc(CO)sc2c2cnn(Cc3ccccc3F)c(=O)c21	2240 nM (active)
Cc1cc2c(s1)c1cnn(Cc3ccccc3F)c(=O)c1n2C	3520 nM (active)
O=S(=O)(c1ccc2c(c1)OCCCO2)N1CCN(S(=O)(=O)c2c(F)cccc2F)CC1	inactive
COc1cccc(Cn2ncc3c4sc(B(O)O)cc4n(C)c3c2=O)c1	inactive
Cn1c2ccsc2c2cnn(Cc3ccc(F)cc3)c(=O)c21	17800 nM (active)
Cc1cc2c(s1)c1cnn(Cc3ccccc3)c(=O)c1n2C	inactive
O=S(=O)(c1ccc2c(c1)OCCO2)N1CCN(S(=O)(=O)c2cccc[n+]2[O-])CC1	inactive
COc1cc2c(s1)c1cnn(Cc3ccccc3F)c(=O)c1n2C	2510 nM (active)
O=S(=O)(c1c(F)cccc1F)C1CCN(S(=O)(=O)c2ccc3c(c2)OCCO3)CC1	inactive
Cn1c2cc(Br)sc2c2cnn(Cc3c(F)cccc3F)c(=O)c21	inactive
COc1cccc(Cn2ncc3c4sc(Br)cc4n(C)c3c2=O)c1	inactive
O=S(=O)(c1ccc2ccccc2c1)N1CCN(S(=O)(=O)c2c(F)cccc2F)CC1	inactive
